These results are taken from PubChem BioAssay (NCI).

The panel holds about 83,000 compounds, 20% with a hit somewhere; the sample as a whole holds those more often.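 Cells were grown in 96-well plates and exposed to the test compound at a single concentration for 48 hours; results are reported as percent growth, with values below 10 considered active.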 Values without a mark were called inactive. The source made the active and inactive calls.

Common to all, as to test: NCI-60 one-dose screen, 48 h (100 = growth as untreated, 0 = no growth, -100 = all killed)
Conditions in all cases: 10 µM unless noted

In assay [1] the test system is NCI-H23 lung.
Assay [2] concerns NCI-H226 lung.
The subject of assay [3] is NCI-H322M lung.
Assay [4] has as its system HOP-62 NSCLC.
Assay [5] concerns NCI-H460 lung.
Assay [6] concerns HOP-92 NSCLC.
Assay [7] has as its system NCI-H522 lung.
Assay [8] deals with A549/ATCC NSCLC.
In assay [9] the test system is 786-0 renal.
Assay [10] deals with COLO 205 colon.

For `COS(=O)(=O)CCN(CCOS(C)(=O)=O)S(C)(=O)=O`, the growth in assay [1] was 105%; in assay [2], 100%; in assay [3], 108%; in assay [4], 109%; in [5] it was 101%; in assay [6] it was 89.1%. In addition, the growth in assay [7] was 78.2%; in assay [8], 90.1%; in [9] it was 97.9%; in assay [10], 117%.

On to `O=C(NCCNC(=O)c1cc(S(=O)(=O)NCCc2ccccc2)c(O)c(O)c1O)c1cc(S(=O)(=O)NCCc2ccccc2)c(O)c(O)c1O`, for which the growth in assay [1] is 38.9%; in [2] it was 49.5%; in assay [3], 39.5%; in assay [4], 34.6%; in [5], 32.1%; in [6], 73.9%. Also, the growth was 41.6% in assay [7], 45.8% in [8], 53.4% in assay [9] and 104% in assay [10].

For the compound `CN1CCN(Cc2ccc(NC(=O)c3cnc(F)c(C#Cc4cnc(N)c5ncccc45)c3)cc2C(F)(F)F)CC1`, the growth in [1] is 28.3%; in [2], -14.2% (active); in assay [3] it was 33.7%; in assay [4], 16.6%; in assay [5], 13.1%; in [6], -8.06% (active). Also, the growth is 30% in [7], 23.3% in [8], 29.5% in [9] and -7.96% (active) in assay [10].

Take `COc1ccc(-c2n[nH]nc2-c2cc(OC)c3c(c2)OCO3)cc1`: the growth is 10.4% in assay [1]; 69.1% in assay [2]; 13.9% in assay [3]; 18.5% in assay [4]; 7.77% (active) in assay [5]; 29% in [6]. Besides, the growth is -51.6% (active) in assay [7], 13.9% in assay [8], 20.5% in [9] and -93.1% (active) in [10].

On to `CCCCCCCCCCCC1=NC(C)(C)CN1C(C)(C)CO`, for which the growth in [1] was 59.5%; in assay [2], 94.8%; in assay [3] it was 92.6%; in [4] it was 60.4%; in assay [5] it was 28.2%; in assay [6], 28.7%. The growth in assay [7] is 47.5%; in [8], 68.8%; in [9], 71.6%; in [10] it was -81.4% (active).

As for `COc1ccc(/C=C/C(=O)c2ccc(NC(=O)CSc3nnc(-c4ccc(Cl)cc4)n3-c3ccccc3)cc2)cc1`, the growth in [1] is 92.4%; in [2], 104%; in [3], 106%; in assay [4] it was 103%; in assay [5] it was 104%; in assay [6], 107%. Besides, the growth was 84.6% in assay [7], 74% in [8], 98% in assay [9] and 106% in [10].

With `CN1CCN(Cc2ccc(NC(=O)c3cncc(C#Cc4ccc(N)nc4)c3)cc2C(F)(F)F)CC1`, the growth in assay [1] was 17.4%; in [2], -47.3% (active); in assay [3] it was 25.9%; in assay [4], 8.59% (active); in [5] it was 6.66% (active); in assay [6] it was -25.5% (active). Further, the growth is 23.1% in [7], 16.2% in assay [8], 21.6% in assay [9] and -20.4% (active) in assay [10].

Consider `COc1ccc2[nH]cc(C(c3ccc(Cl)cc3)N3CCCC3)c2c1` (stereo not given), for which the growth in assay [1] was 93.2%; in assay [2] it was 98.2%; in assay [3], 94.3%; in assay [4], 97.6%; in [5], 101%; in [6], 79.2%. For the same compound, the growth in assay [7] is 82.1%; in assay [8], 98.8%; in [9] it was 102%; in [10] it was 114%.

As for `N#CC1=C(N)Oc2nc[nH]c(=O)c2C1c1cccs1` (stereo not given), the growth was 110% in assay [1]; 89% in [2]; 105% in assay [3]; 105% in [4]; 106% in [5]; 102% in assay [6]. Besides, the growth was 97.6% in [7], 95.7% in [8], 103% in [9] and 106% in assay [10].

On to `C=C(C)c1ccc(/C=N/NC(N)=S)cc1`, for which the growth was 103% in assay [1]; 86.3% in [2]; 111% in assay [3]; 77.4% in [4]; 99.9% in assay [5]; 131% in assay [6]. The growth in assay [7] was 103%; in assay [8], 118%; in [9], 11.4%; in assay [10] it was 120%.

As for `N#Cc1nc(-c2cccc(Br)c2)cc(-c2ccc(Nc3nc(N4CCCCC4)nc(N4CCCCC4)n3)cc2)c1N`, the growth in [1] was 13%; in [2], -73.7% (active); in assay [3] it was 63.1%; in assay [4], 18.5%; in [5], -21.8% (active); in assay [6], -69.4% (active). The growth in assay [7] was -64.6% (active); in assay [8] it was 21.9%; in assay [9] it was 6.82% (active); in assay [10] it was -57.7% (active).

For `CNC(=O)c1cc(Oc2ccc(NC(=O)c3[nH]c(SC)nc3-c3ccc(F)cc3)cc2)ccn1`, the growth was 75.4% in [1]; 81.7% in assay [2]; 85.4% in assay [3]; 95% in assay [4]; 72.6% in assay [5]; 70.6% in assay [6]. In addition, the growth was 68% in assay [7], 72.2% in assay [8], 78.1% in [9] and 7.33% (active) in assay [10].

Regarding `Nc1cc2nc3ccccc3oc-2cc1=O`, the growth in assay [1] is -33.2% (active); in assay [2], 67.4%; in [3], 108%; in assay [4], 25.4%; in [5] it was -28.7% (active); in assay [6] it was 112%. Also, the growth in assay [7] is -16.5% (active); in assay [8] it was -42.4% (active); in assay [9], 81.9%; in assay [10] it was -74.9% (active).

Consider `CC(=O)OC1Oc2ccccc2-c2oc3nc(=N)n(C)c-3cc21` (stereo not given), for which the growth in [1] is 103%; in assay [2], 117%; in assay [3], 123%; in [4] it was 91.9%; in assay [5], 112%; in assay [6], 99.1%. The growth was 98.1% in [7], 119% in assay [8], 103% in assay [9] and 119% in assay [10].
